The record followed here is PubChem BioAssay (NCI).

SMILES strings stand for the structures. The panel holds about 83,000 compounds, 20% with a hit somewhere; the sample as a whole holds those more often.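 Values shown are percent growth following 48 h exposure of cells in 96-well plates to a single concentration of compound; below 10 was considered active.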 Values without a mark were called inactive. The source made the active and inactive calls.

For this test, the system named is SNB-75 CNS. Description: NCI-60 one-dose screen, 48 h (100 = growth as untreated, 0 = no growth, -100 = all killed). The note with it: 10 µM unless noted. On the procedure: Growth inhibition of the SNB-75 human tumor cell line is measured as a screen for anti-cancer activity. Cells are grown in 96 well plates and exposed to the test compound for 48 hours. Compounds are tested at a single concentration, which is 10^-5 M for most compounds. The reported endpoint is percent growth (GI% or GIPRCNT), where numbers from 0 - 100% represent growth inhibition, and numbers from -100% - 0 represent cell death. For example, a value of 40 represents 60% growth inhibition. A value of 0 means no net growth occurred over the course of the experiment. A value of -40 indicates 40% of cells at the beginning of the experiment died by the end of the experiment. A value of -100 means all cells are dead at the end of the experiment.
NCI-60 Human Tumor Cell Lines Screen was performed using the standard one-dose NCI protocol, which is described in more detail at https://dtp.cancer.gov/discovery_development/nci-60/default.htm.
Compounds with GIPRCNT values below 10 were considered active. Activity score was based on GIPRCNT using the following formula: […]
Score is 0 for GIPRCNT values of 100 or above, 50 for GIPRCNT values of 0, and 100 for GIPRCNT values of -100.
Take `CCOC(=O)C(=O)/C(=C\c1ccc(Cl)cc1)C(=O)N1C(=S)NC(=O)C1CC(C)C` (stereo not given): the growth is 101%.
For `C=C1CC[C@@H]2[C@](C)(CO)[C@H](O)CC[C@@]2(C)[C@@H]1C/C(O)=C1\CCOC1=O` the value was 96.4%.
As for `CC(=O)C1=C(C)NC(NNC(N)=S)=NC1c1ccccc1` (stereo not given), the growth is 41.1%.
For `Cc1ccc(-n2c(/C=C3\C(=O)Nc4ccccc43)ccc2CO)cc1` the value was 41.5%; for `Cc1nn(-c2ccccc2)c2ncnc(N/N=C/c3ccccc3)c12`, 82.9%; for `NC(=O)c1c(NC(=O)c2ccccc2C(F)(F)F)sc2c1CCC(=O)C2`, 44.8%.
In the case of `Cc1ccc(-c2nn(-c3ccccc3)cc2/C=C/C(=O)c2ccc(NC(=O)CCCCCCC(=O)NO)cc2)cc1`, the growth is 102%.
On to `COc1ccc([C@@H]2c3[nH]c4ccccc4c3C[C@H]3C(=O)N(C4CCN(CC5CCCCC5)CC4)CC(=O)N23)c(OC)c1`, for which the growth is 83.2%.
For `COC(=O)/C=C/c1c(C2(C)NC(=O)c3ccccc3N2)c(=O)oc2ccc(Cl)cc12` (stereo not given) the value was 74%.
For `COC(=O)C[Se]C(=O)Cc1c(C)n(C(=O)c2ccc(Cl)cc2)c2ccc(OC)cc12` the value was 73.5%; for `C=CCn1c(SCC(=O)Nc2ccc(C(=O)/C=C/c3cc(OC)c(OC)c(OC)c3)cc2)nnc1-c1c[nH]c2ccccc12`, 91.2%.
For `CCCSc1nc(Nc2ccc(/C(C)=N\NC(N)=S)cc2)c(C#N)c(-c2ccccc2)n1` the value was 141%; for `N#Cc1cccc(CN2CCC3=C(C2)C(=O)N(Cc2ccc(Cl)cc2)C2=NCCN23)c1`, 60.9%.
Regarding `CS(=O)(=O)c1ccc(-n2cc(/C=N/O)c(-c3ccccc3)n2)cc1`, the growth was 87.7%.
As to `C=CCN(C)S(=O)(=O)/N=C1\NC(=O)NC1=C(Cl)Cl`, the growth is 100%.
For `Cc1cc(-c2ccc(Cl)cc2)n(Cc2nnc(SCC(=O)Nc3ccc(S(N)(=O)=O)cc3)n2-c2ccc([N+](=O)[O-])cc2)n1` the value was 129%; for `COc1ccc(C2CC(c3ccc(Nc4nc(NCCO)nc(N5CCOCC5)n4)cc3)=Nc3c(N)nc(N)nc3N2)cc1` (stereo not given), 86.4%.
For `CCOC(=O)C(=O)CC(=O)N1C(=S)NC(=O)C1CC(C)C` (stereo not given) the value was 100%.
For `CN1CCN(c2nc(-c3csc(-c4ccccc4)n3)cc3ccccc23)CC1` the value was 70.5%; for `CNCc1cccc2c1OCCCCCCC(C)(O)CC(C)(C)S(=O)(=O)c1ccc(cc1)-c1cnc(N)c(n1)C(=O)N2` (stereo not given), 84%; for `CC(=O)N1N=C(c2cccc(-n3cccc3)c2)CC1c1cccc(F)c1` (stereo not given), 104%.
As to `COc1ccc2c(c1)c(CC(=O)[Se]CCC#N)c(C)n2C(=O)c1ccc(Cl)cc1`, the growth is -30.1% (active).
For the molecule `C=C(C)[C@@H]1CC[C@]2(C(=O)NCCCCCN(CCC#N)CCC#N)CC[C@]3(C)[C@H](CC[C@@H]4[C@@]5(C)CCC(=O)C(C)(C)[C@@H]5CC[C@]43C)[C@@H]12`, the growth was 62.1%.
In the case of `CC(c1ccccc1)N1CSc2nc3ncncc3n2C1` (stereo not given), the growth is 51.5%.
Consider `Cc1cc(C)cc(C(=O)Nc2cccc(C#Cc3cccc4[nH]nc(N)c34)c2)c1`, for which the growth is 40.3%.
Turning to `CCN1CCN(Cc2cn(-c3ccc(S(N)(=O)=O)cc3)nn2)CC1`, the growth is 95.6%.
As for `CCO/C=N/C1=C(C#N)C(c2ccc(F)cc2)c2sc3c(C)cccc3c2O1` (stereo not given), the growth was 8.13% (active).
For `CCO/C=N/C1=C(C#N)C(c2ccc(F)cc2)c2sc3c(CC)cccc3c2O1` (stereo not given) the value was 3.71% (active); for `CS(=O)(=O)Nc1cc(-c2ccc3ncc(C#N)c(NCc4ccccc4F)c3c2)cnc1Cl`, 26.3%; for `O=C(CCn1cc[n+](CC(=O)c2ccc(-c3ccccc3)cc2)c1)Nc1cccc2cccnc12`, 45.4%.
On to `CCn1c(SCC(=O)Nc2cccc(C(=O)/C=C/c3cc(OC)c(OC)c(OC)c3)c2)nc2ccccc2c1=O`, for which the growth was -4.22% (active).
For `c1cn2c(ccc3nc(-c4cn[nH]c4)c4c(c32)CCCC4)n1` the value was 40.5%; for `COc1ccc2[nH]cc(-c3csc4nc(-c5ccccc5)cn34)c2c1`, -4.19% (active).
With `O=C(CSc1nnc(-c2ccc(Cl)cc2)n1-c1ccccc1)Nc1cccc(Cl)c1`, the growth is 42.5%.
Consider `N/C(=N\C(N)=N\c1nc2ccccc2s1)c1cccc(F)c1`, for which the growth was 89.2% [5 µM].
For `Clc1nc2ccccc2nc1-c1nnc(C2CCCCC2)o1` the value was 97.2%; for `NC(N)=Nc1ccc(Oc2cccc(NC(N)=Nc3ccc(Cl)c(C(F)(F)F)c3)c2)cn1`, 69.3%; for `C#CCC#CCN1CCC[C@H]1C(=O)NCC(=O)OC`, 105%.
Take `CN1CCN(Cc2ccc(NC(=O)c3cncc(C#Cc4cnn5cccnc45)c3)cc2C(F)(F)F)CC1`: the growth was 62.4%.
Regarding `CCCCCc1ccc(S(=O)(=O)Nc2cccc(-c3csc(NC(=O)CNCCN(C)C)n3)c2)cc1`, the growth is 87.5%.
